Screens: PubChem, National Center for Advancing Translational Sciences (NCATS)
TDP1 cell CPT: qHTS for Inhibitors of human tyrosyl-DNA phosphodiesterase 1 (TDP1): qHTS in cells in presence of CPT; AID 686979, 2013; chicken DT40 Tdp1-/-;hTDP1 cells + 20 nM CPT, ATP luminescence, 48 h; 420,000 compounds, 12% hits; Potency, µM (series often up to 46.2 µM), hits mostly inhibitors; also: nearly all actives have a fitted effect of over 55% in size
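Cell growth measured by CellTiter-Glo luminescence after a minimum 48 h, 37 C compound exposure with 20 nM CPT in Tdp1-knockout DT40 cells stably expressing hTDP1, seeded 400/well; qHTS titration format.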
HT1080 IDH1KD tx: qHTS for induction of synthetic lethality in tumor cells producing 2HG: qHTS for the HT-1080-IDH1KD cell line | HT-1080 IDH1 knockdown viability, ATP luminescence, 48 h | Potency, µM (titrated, usually from 46.1 µM), usual class: cytotoxic | 360,000 compounds, 2% hits | AID 686971, 2013
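Knockdown cells (IDH1KD HT-1080) received compounds 2 h after plating at 750 cells/well and were kept 48 h at 37 °C in 5% FBS RPMI. A CellTiter-Glo luminescence read gave % activity for curve fitting.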
IL1B secr inh: qHTS for Inhibitors of Inflammasome Signaling: IL-1-beta AlphaLISA Primary Screen. 360,000 compounds, 4.7% hits. THP-1 LPS/ATP IL-1B secretion, AlphaLISA, 16 h; stronger effect = lower value. activity change, % at 57.5 µM; in the data active = activity change below about -50%; inconclusive = mostly about -30% to -49%
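THP-1 cells pretreated 1 hr with compounds (up to 57.5 uM final), then stimulated with LPS (250 ng/mL final) plus ATP (1.25 mM final); secreted IL-1B measured by AlphaLISA after 16 hr, decreased signal indicating inhibition.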
HT1080NT lethal: qHTS for induction of synthetic lethality in tumor cells producing 2HG: qHTS for the HT-1080-NT fibrosarcoma cell line | HT-1080-NT fibrosarcoma viability, CellTiter-Glo ATP luminescence, 48 h | Potency, µM (series often up to 46.1 µM), actives largely listed as cytotoxic | 360,000 compounds, 1.6% hits | AID 686970, 2013;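 also: NT is the 2HG producing partner of a matched IDH1 knockdown line; nearly all actives have a fitted effect of over 55% in size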
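Toxicity toward the 2HG-producing NT line was scored as %Activity, normalised to DMSO and no-cell wells, from CellTiter-Glo luminescence after 48 hours' treatment.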
TDP1 cell noCPT: qHTS for Inhibitors of human tyrosyl-DNA phosphodiesterase 1 (TDP1): qHTS in cells in absence of CPT | AID 686978, 2013 | 420,000 compounds, 15% hits | DT40 Tdp1-/- hTDP1 cells, no CPT, ATP luminescence, 48 h | Potency, µM (top dose mostly 46.2 µM), hits mostly inhibitors; also: nearly all actives have a fitted effect of over 55% in size
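Chicken DT40 Tdp1-/- cells stably complemented with human TDP1 were seeded at 400 cells/well with DMSO in place of 20 nM camptothecin. After compound pinning, cells grew at least 48 hr at 37 °C; viability read by CellTiter-Glo luminescence.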
Hits are given with their value; 0 = inactive; ? = inconclusive; - = not tested or not shown; [ ] = dose if it differs, or a comment. This is a sample that favours compounds with a hit; in the whole collection about 19% have one here. Unless noted, calls follow the shape of the dose curve; as a rule, active = well fitted curve in the direction sought with a large enough effect; inconclusive = small, poorly fitted or top-dose-only effect, or another doubt; inactive = no such curve, though single readings can be large; an effect the other way counts as inactive or inconclusive.

SMILES	TDP1 cell CPT	HT1080 IDH1KD tx	IL1B secr inh	HT1080NT lethal	TDP1 cell noCPT
CCCn1c2ccccc2c2cnn(CC(=O)NCCc3ccc(OCC)cc3)c(=O)c21	?	-	-	-	23.1µM
CC(C)COc1ccc(C(=O)Nc2ccc(S(=O)(=O)Nc3ncccn3)cc2)cc1	0	-	-	-	0
CCOC(=O)C(CC)(CC)/C(C)=N/NC(=O)CC#N	0	0	0	0	0
CC(=O)n1cc(/C=N/NC(=O)c2ccccc2O)c2ccccc21	0	0	?	0	0
COC(=O)[C@@]12C[C@@H](CC(=O)NCc3ccc(C)o3)C(=O)N(Cc3ccc4c(c3)OCO4)C1=CCC(C)(C)C2	20.6µM	?	?	?	11.6µM
Cc1c(C)n(Cc2ccccc2)c2ncnc(Cl)c12	15µM	0	0	0	3.7µM
O=C(Cn1nc(CNc2ccc(Cl)cc2)[n+]2c1CCCCC2)c1ccccc1	5.2µM	0	-53	0	8.2µM
Cc1cc(O)c(C(c2ccccc2)N2CCC(C)CC2)c(=O)n1Cc1ccco1 (centres undefined)	0	-	-	-	0
CCc1ccc(OCC(=O)NNC(=S)NC(=O)C2CC2)c(Br)c1	16µM	?	0	?	13µM
O=C(Nc1nc(-c2ccccn2)cs1)Nc1ccc(F)cc1F	4.6µM	?	-83	?	2.9µM
COc1ccc(C(C)(O)c2nc(-c3cccc(C(=O)O)c3)cs2)cc1 (centres undefined)	0	0	0	0	0
Cc1ccc2c(=O)cc(C(=O)NC3CCS(=O)(=O)C3)oc2c1C (centres undefined)	0	0	0	0	0
COc1ccc(Cl)cc1NC(=O)CN(C)C(=O)c1sc2ccccc2c1Cl	16.4µM	?	0	?	?
C[C@]12C=CC(=O)C=C1CC[C@@H]1C2C(O)C[C@@]2(C)C1CC[C@]2(O)C(=O)COC(=O)CCC(=O)NC(CC(=O)O)C(=O)O (some centres undefined)	0	0	?	0	?
CC(=O)Nc1ccc(OCc2ccccc2)cc1[N+](=O)[O-]	0	0	0	0	0
Cc1cccc(-c2ccc3[nH]c4c(c3c2)CCN2C[C@@H]([C@H](C)OC(=O)Nc3ccccc3C)[C@@H](N(C)C(=O)Nc3ccccc3C)C[C@@H]42)c1	?	?	0	?	26µM
CC(=O)Nc1c(C)nn(-c2ccccc2)c1N1CCC(C(=O)NCc2ccc(F)cc2)CC1	0	-	-	-	0
O=C(CSc1ccc2nnc(CCNC(=O)c3ccc(F)cc3)n2n1)NCC1CCCO1 (centres undefined)	0	0	0	0	0
COc1ccc(COc2cc(-c3cccc(OC)c3)nc3ccc(NC(=O)C(C)C)cc23)cc1	4.6µM	2.9µM	0	?	4.6µM
Cc1ccc(C)c(CN2CCC(CNC(=O)Nc3ccc(F)c(Cl)c3)CC2)c1	29µM	18µM	-92	26µM	?
CCN(c1ccccc1)c1ncnc2c1cnn2-c1ccc(OC)cc1	8.2µM	-	-	-	5.2µM
COc1ccccc1N1CCN(CC(O)COCCOc2ccc(Br)cc2)CC1 (centres undefined)	16µM	?	0	0	?
COc1ccc(OC)c(-c2noc(N3CCN(c4cccc(C)c4C)CC3)n2)c1	0	-	-	-	0
CCOc1ccc(CCNC(=O)c2[nH]c(C)c(C(C)=O)c2CC)cc1OCC	18µM	?	0	?	23µM
Cc1ccc(C)c(NC(=O)C2CCCN(c3cnccn3)C2)c1 (centres undefined)	0	0	0	0	0
SMILES	TDP1 cell CPT	HT1080 IDH1KD tx	IL1B secr inh	HT1080NT lethal	TDP1 cell noCPT
CCN(CC)c1ccc(/C=N/Nc2nc3ccccc3[nH]2)c(O)c1	4.6µM	6.5µM	-59	8.2µM	4.6µM
CCc1nnc(NC(=O)c2ccc(-c3ccccc3F)o2)s1	0	?	0	0	0
COc1ccc(-c2cn3cc(C(F)(F)F)cc(Cl)c3n2)cc1	?	?	0	?	18µM
O=C(Cn1cnc2sc(-c3ccccc3)cc2c1=O)NCc1ccccc1	3.7µM	6.3µM	0	7.9µM	5.2µM
Cc1noc(-c2ccc(-c3noc(-c4cccc(F)c4)n3)cc2)n1	0	-	-	-	0
C=CCc1c(C)nc2nc(SCC(=O)Nc3cccc(Cl)c3)nn2c1C	21µM	-	-	-	0
Cc1ccn2c(=O)nc(SCC(=O)NC3CCCC3)nc2c1	0	0	0	0	0
CCCC(=O)NC(=S)c1c(C)n(C)n(-c2ccccc2)c1=O	0	0	0	0	0
CC(C)(C)C1CCc2oc3ccc(NS(=O)(=O)c4cc(Cl)ccc4Cl)cc3c2C1 (centres undefined)	26µM	-	-	-	?
COc1ccc(/C=C(\C#N)C(=O)NCc2ccccc2)cc1	0	0	0	0	0
CCCn1c2ccccc2c2cnn(CC(=O)Nc3cccc(C(=O)OCC)c3)c(=O)c21	0	-	-	-	0
CC(C)n1c(=N)c(C(=O)NC2CCCCC2)cc2c(=O)n3ccccc3nc21	0	-	-	-	0
Cc1ccc(S(=O)(=O)Nc2ccc3c(c2)n(C)c(=O)n3C)c(C)c1	?	0	0	0	20.6µM
Cc1ccc(-n2c(SCC(=O)Nc3cc(S(=O)(=O)N4CCOCC4)ccc3Cl)nc3ccccc3c2=O)cc1	0	0	0	0	0
COc1ccccc1OCCSc1nc(C)c(Cc2ccccc2)c(=O)[nH]1	0	0	0	0	0
OCCN1CCN(Cc2ccc3c(c2)CN(Cc2ccc4ccccc4c2)CCO3)CC1	0[9.04 µM]	-	-	-	0
CCc1cc(CC)c(/C=N/NC(N)=O)c(CC)c1	0	0	0	0	?
CCC(c1nnnn1-c1ccc2c(c1)OCCO2)N1CCN(Cc2c(F)cccc2Cl)CC1 (centres undefined)	?	0	?	0	23.1µM
CCN(CC)C(=O)c1sc2c(c1C)c(=O)n(-c1ccc(C)c(C)c1)c(=O)n2Cc1cccc(Cl)c1	20.6µM	-	-	-	?
COc1cc(C(F)(F)F)c(C(=O)N(C)Cc2cc(Cl)cc(Cl)c2)cn1	?	0	0	0	15µM
CCONC(=O)Nc1ccccc1	0	0	0	0	0
CCOc1cc(/C=C2\CCCC(C(=O)C(F)(F)F)=C2O)ccc1O	23µM	?	?	?	23µM
COc1ccccc1NS(=O)(=O)c1cc(NC(=O)c2cccs2)ccc1N1CCOCC1	7.3µM	0	0	0	2.6µM
O=C1c2cccc3cccc(c23)C(=O)C1(O)O	1µM	18µM	-94	?	2.3µM
O=C(Cn1ccn(-c2ccc(F)cc2)c(=O)c1=O)Nc1ccccc1C(F)(F)F	0	-	-	-	0
CS(=O)(=O)c1ccc(S(=O)CC(=O)OCc2ccccc2)c([N+](=O)[O-])c1 (centres undefined)	0.23µM	4.1µM	-163	5.8µM	0.33µM
COc1ccccc1-c1nn(Cc2ccccc2)cc1C(=O)NCC(c1ccco1)N1CCCC1 (centres undefined)	?	0	0	0	0
OCCN(CCO)c1ccc2ccccc2c1	0	0	0	0	0
